POLH inh = qHTS for Inhibitors of Polymerase Eta; DNA polymerase eta (Homo sapiens), Q9Y253; recombinant Pol eta, fluorescent DNA replication assay; Potency, µM (series often up to 114 µM), for inactives: at the top dose activity change, negative = inhibition, most hits filed as inhibitors; 1.2% of 390,000 active; AID 588591, 2011; note: potency is the fitted concentration of half-maximal effect; % is set by controls: 0 for no effect and ±100 for the full control effect
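Fluorescent replication assay: 50 nM final substrate added after a 15 min room-temperature compound preincubation with 10 nM enzyme. Signal taken at 0 min and again at 10 min.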
POLI inh = qHTS for Inhibitors of Polymerase Iota; DNA polymerase iota (Homo sapiens), Q9UNA4; Pol iota fluorescent replication assay, 10 min; Potency, µM (titrated, usually from 115 µM), for the others: top-dose activity, negative = inhibition, hits mostly inhibitors; 1% of 390,000 active; note: potency is the fitted concentration of half-maximal effect
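Pol iota at 10 nM preincubated 15 min with compounds at room temperature; reaction started with fluorescent substrate, 50 nM final. Fluorescence read kinetically at 0 and 10 min; buffer-only wells as negative control.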
12-LOX inh = Primary qHTS assay for inhibitors of human arachidonate 12S-lipoxygenase (ALOX12): Round 2 | Potency, µM (doses to about 108 µM), without a hit: at the highest dose activity change, negative = inhibition, actives largely listed as inhibitors | purified 12hLO, xylenol orange hydroperoxide absorbance | 1.1% of 580,000 active; note: potency is the fitted concentration of half-maximal effect; % is set by controls: 0 for no effect and ±100 for the full control effect
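Purified human 12hLO (150 nM final) in 25 mM Hepes, 0.01% Triton X-100, pH 7.0 was preincubated 15 min at room temperature with compound. Then 40 uM arachidonic acid was added, 30 min. Hydroperoxide was read by Fe-XO absorbance ratio 573/405 nm.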
POLK inh = qHTS for Inhibitors of Polymerase Kappa | Potency, µM (doses to about 107 µM), without a hit: top-dose activity, negative = inhibition, actives largely listed as inhibitors | purified Pol kappa, fluorescent DNA synthesis assay, 10 min | AID 588579, 2011 | 0.53% of 400,000 active | DNA polymerase kappa (Homo sapiens), Q9UBT6; note: potency is the fitted concentration of half-maximal effect; % is set by controls: 0 for no effect and ±100 for the full control effect
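Activity was followed as the change in fluorescence between reads at 0 and 10 min after starting the reaction with 50 nM substrate. Beforehand, 10 nM polymerase had been preincubated with compound for 15 min at room temperature.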
PI5P4K alpha inh = qHTS for Inhibitors of phosphatidylinositol 5-phosphate 4-kinase (PI5P4K); Phosphatidylinositol 5-phosphate 4-kinase type-2 alpha (Homo sapiens), P48426; PI5P4Kalpha enzyme, ADP-Glo luminescence, 60 min; active compounds read low; max response, %; 1.2% of 330,000 active; AID 652105, 2013; active = max response of -50% or lower; inconclusive = between -30% and -50%; inactive = -30% or higher; note: value at the top dose of about 77 µM; % is set by controls: 0 for no effect and ±100 for the full control effect
Target sequence (P48426 whole entry, looked up): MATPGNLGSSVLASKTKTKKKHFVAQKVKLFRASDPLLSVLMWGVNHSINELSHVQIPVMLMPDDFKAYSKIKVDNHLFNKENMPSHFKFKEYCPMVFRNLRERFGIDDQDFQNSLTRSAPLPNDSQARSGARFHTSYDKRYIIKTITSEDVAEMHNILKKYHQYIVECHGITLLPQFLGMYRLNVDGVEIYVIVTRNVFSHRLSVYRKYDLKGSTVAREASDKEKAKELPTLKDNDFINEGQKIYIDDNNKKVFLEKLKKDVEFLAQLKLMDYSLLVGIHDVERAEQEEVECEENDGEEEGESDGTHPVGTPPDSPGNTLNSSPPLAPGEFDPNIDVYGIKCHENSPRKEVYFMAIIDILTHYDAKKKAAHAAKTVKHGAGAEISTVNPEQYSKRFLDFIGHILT
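Reactions run in 0.038 M HEPES pH 7.4, 0.28 mM EGTA, 0.1% CHAPS and 5% DMSO, with PI5P4Kalpha, substrate, compound and 5 microM ATP final, one hour at room temperature. Readout is ADP-Glo luminescence.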
Pol beta inh = qHTS Assay for Inhibitors of DNA Polymerase Beta | 1.3% of 340,000 active | Pol beta primer extension/strand displacement, fluorescence kinetic | P06746 | Potency, µM (series often up to 114 µM), without a hit: at the top dose activity change, negative = inhibition, hits mostly inhibitors; note: potency is the fitted concentration of half-maximal effect; % is set by controls: 0 for no effect and ±100 for the full control effect
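Preincubation: enzyme (10 nM) with compound, 15 min, RT. Reaction: substrate added to 50 nM final. Reads: 0 and 10 min. Analysis: normalized, Hill fit.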
* marks the source's active call; other numbers are inactive results; u = inconclusive; x = no result given; ! = not confirmed by another sample; [ ] = dose if it differs, or a comment. Shown are actives, neighbours in structure and some others; about 2.9% of the full set was active somewhere. Unless noted, calls come from the whole dose curve; as a rule, active = well fitted inhibition curve with a large enough effect; inconclusive = small, poorly fitted or top-dose-only effect, or another doubt; inactive = no such curve, though single readings can be large or run the other way.

SMILES | POLH inh | POLI inh | 12-LOX inh | POLK inh | PI5P4K alpha inh | Pol beta inh
Cc1c(CCC(=O)O)c(=O)oc2cc(OCc3ccccc3Br)ccc12 | -14% | -25% | u | -19% | -1 | 50µM*
C/C(=N\NC(=S)Nc1ccc(C)c(C)c1)c1ccc(N2CCOCC2)cc1 | -9% | 67% | 35µM* | 4% | 1 | 37%
Cc1ccc(NNC(=S)Nc2ccc(C(C)C)cc2)c(C)c1 | u | -3% | 35µM* | -9% | 0 | 2%
COC(=O)[C@@H]1Cc2c([nH]c3ccccc23)[C@H]2C[C@@H](NCCO)C[C@@H](c3cccc(OC)c3)N21 | x | x | 15% | x | x | x
Cc1ccc(/C=C/C(=O)O)cc1S(=O)(=O)N1CCCc2ccccc21 | 3% | -5% | 1% | -19% | -90* | 3%
O=C(COc1ccc(/C=N/NC(=O)c2cccnc2)cc1)Nc1ccccc1 | u | 49% | -5% | -1% | -3 | 32µM*
Cc1ccccc1C(=O)Oc1cccc2c(O)cccc12 | -16% | 121% | u | -4% | 16 | 4%
N#C/C(=C/c1cccc2ccccc12)c1ccc([N+](=O)[O-])cc1 | x | x | 2% | x | x | x
O=C(O)c1ccc2c(c1)C(=O)N(CCCCCCCN1C(=O)c3ccc(C(=O)O)cc3C1=O)C2=O | -17% | 33% | 0% | -7% | -78* | 0%
CCc1ccc(OCCN)cc1 | x | x | 35% | x | x | x
Cc1cccc(-n2c(O)c(C=Nc3ccccc3O)c3ccccc3c2=O)n1 | 45µM* | u | -27% | u | 0 | -32%
NCCC12CC3CC(CC(C3)C1)C2 | x | x | 60% | x | x | x
c1ccc2c(c1)COC1(CCNC1)CN2CC1CCCC1 (centres undefined) | x | x | 0%[12.5 µM] | x | x | x
Cc1ccc(OCCn2c(=S)[nH]c3ccccc32)c(C(C)C)c1 | -26% | 23% | 32µM* | -1% | 5 | 15%
C=C(C)COc1ccc2oc(C)c(C(=O)OCCOC)c2c1 | 1% | 89µM* | -12% | -2% | x | 15%
CCOC(=O)C(CC)Sc1nnc(CSc2nc(C)cc(C)n2)n1-c1ccc(F)cc1 (centres undefined) | x | x | 12% | x | x | x
COc1ccc(CCNC(=O)C(=O)NCC(c2cccs2)S(=O)(=O)c2ccccc2)cc1 (centres undefined) | -14% | 89µM* | -16% | -21%[60.1 µM] | x | u
COc1ccc(C2CC(=O)N3CN(Cc4ccco4)CSC3=C2C#N)cc1 (centres undefined) | -10% | u | u | -4% | x | u
CC1(C)Cc2c(sc(NC(=S)NC(=O)c3ccccc3)c2C(=O)O)CO1 | -2% | 4% | 28µM* | -6% | -3 | 7%
COc1ccc(NC(=S)N2CCCN(Cc3cccc(Cl)c3)C2)cc1 | -8% | 25% | u | -2% | -3 | -14%
COc1ccc2nnc(-c3ccccc3)n2n1 | -2% | 89µM* | 0% | -19% | x | -1%
S=c1[nH]nc(-c2ccccc2Cl)n1Cc1ccccc1 | -20% | 57% | u | 0% | -4 | u
CC(Oc1cc2oc(=O)cc(-c3ccccc3)c2cc1Cl)C(=O)NCc1cccnc1 (centres undefined) | x | x | 14% | x | x | x
COc1ccc(C(=O)OCc2cc(=O)n3oc(C)cc3n2)cc1NC(=O)c1ccc(C(C)(C)C)cc1 | x | x | 10% | x | x | x
CCNC(=O)c1cc(-c2ccc(OC)cc2OC)nc2ccccc12 | x | x | 8.9µM* | x | x | x
SMILES | POLH inh | POLI inh | 12-LOX inh | POLK inh | PI5P4K alpha inh | Pol beta inh
O=C1OCC(CO)(CO)N=C1NNc1ccccc1[N+](=O)[O-] | -19% | -14% | 11µM* | -1% | 2 | 2%
Cc1nc2ccc(C(=O)OC(C)C(=O)NC(N)=O)cc2nc1C (centres undefined) | x | x | -11% | x | x | x
CC(C)(Cc1ccc(O)cc1)NC(=O)CC(=O)N/N=C/c1ccc(Cl)cc1 | -4% | -29% | 8.9µM* | 3% | 4 | 66%
Cc1ccc(C(=O)N2CCCCC2)cc1NC(=O)c1nsc2ccccc12 | -14% | -9% | u | -9%[60.1 µM] | x | u
CC1=Nc2ccc(C)cc2/C1=C/c1c(N)n2oc(C)cc2nc1=O | -10% | u | 0% | -14% | -3 | u
COCc1cccc(C(=O)NC(C)c2cccc(OC(F)F)c2)c1 (centres undefined) | x | x | 29% | x | x | x
O=C(NS(=O)(=O)c1ccccc1)c1ccccc1 | -4% | 42% | u | -15% | 2 | -1%
O=S(=O)(c1cccc(Br)c1)N1CCN(c2nc3ccccc3o2)CC1 | x | x | 2% | x | x | x
COc1cccc(NC(=O)C/C(C)=N/NC(=O)c2ccccc2Cl)c1 | 2% | u | 168% | 10% | 1 | 0%
O=C(O)/C=C/c1ccc(S(=O)(=O)NCc2ccco2)cc1 | 35µM* | -22% | -2% | -23% | 6 | -29%
CCN1c2cc(C(=O)NCc3ccccc3OC)ccc2C(=O)N2CCCCCC21 (centres undefined) | x | x | 9% | x | x | x
CC(=O)c1c[nH]c(C(=O)NC(c2cccc(F)c2)c2nccn2C)c1 (centres undefined) | x | x | 22µM* | x | x | x
O=S(=O)(NCc1ccco1)c1ccccc1Br | -11% | 89µM*! | -7% | -23% | 1 | u
O=c1cc(-c2cccc(O)c2)oc2c(O)c(O)ccc12 | x | x | x | 2.8µM* | x | x
NC(=O)/C(=N\OC(=O)c1ccco1)c1nc(-c2ccc(Br)cc2)cs1 | -2% | 8% | -7% | -17% | -69* | -19%
CCCCCCCCCCCCOC(C)=O | x | x | -16%[176 µM] | x | x | x
OC(CCN1CC2CCC(CC2)C1)(Cc1ccccc1)c1ccco1 (centres undefined) | -15% | 73% | 2.5µM* | -11% | -9 | x
COc1ccc(-c2cc3nc4n(c(=O)c3s2)CCC4)cc1 | -4% | -5%[58.9 µM] | 20% | -1% | x | -16%

Bioassay records: PubChem BioAssay, National Center for Advancing Translational Sciences (NCATS)
